Compound activity (PubChem BioAssay)
The list is not random: actives were taken first. Their share in the collection is about 11%.
USP28 inh: inhibitors of human USP28 deubiquitinase; Q96RU2; purified USP28, Ub-rhodamine cleavage fluorescence, 30 min; inhibition, % at 25 µM; actives 3% (n = 47,000); AID 1645857
Target sequence (Q96RU2 whole entry, looked up): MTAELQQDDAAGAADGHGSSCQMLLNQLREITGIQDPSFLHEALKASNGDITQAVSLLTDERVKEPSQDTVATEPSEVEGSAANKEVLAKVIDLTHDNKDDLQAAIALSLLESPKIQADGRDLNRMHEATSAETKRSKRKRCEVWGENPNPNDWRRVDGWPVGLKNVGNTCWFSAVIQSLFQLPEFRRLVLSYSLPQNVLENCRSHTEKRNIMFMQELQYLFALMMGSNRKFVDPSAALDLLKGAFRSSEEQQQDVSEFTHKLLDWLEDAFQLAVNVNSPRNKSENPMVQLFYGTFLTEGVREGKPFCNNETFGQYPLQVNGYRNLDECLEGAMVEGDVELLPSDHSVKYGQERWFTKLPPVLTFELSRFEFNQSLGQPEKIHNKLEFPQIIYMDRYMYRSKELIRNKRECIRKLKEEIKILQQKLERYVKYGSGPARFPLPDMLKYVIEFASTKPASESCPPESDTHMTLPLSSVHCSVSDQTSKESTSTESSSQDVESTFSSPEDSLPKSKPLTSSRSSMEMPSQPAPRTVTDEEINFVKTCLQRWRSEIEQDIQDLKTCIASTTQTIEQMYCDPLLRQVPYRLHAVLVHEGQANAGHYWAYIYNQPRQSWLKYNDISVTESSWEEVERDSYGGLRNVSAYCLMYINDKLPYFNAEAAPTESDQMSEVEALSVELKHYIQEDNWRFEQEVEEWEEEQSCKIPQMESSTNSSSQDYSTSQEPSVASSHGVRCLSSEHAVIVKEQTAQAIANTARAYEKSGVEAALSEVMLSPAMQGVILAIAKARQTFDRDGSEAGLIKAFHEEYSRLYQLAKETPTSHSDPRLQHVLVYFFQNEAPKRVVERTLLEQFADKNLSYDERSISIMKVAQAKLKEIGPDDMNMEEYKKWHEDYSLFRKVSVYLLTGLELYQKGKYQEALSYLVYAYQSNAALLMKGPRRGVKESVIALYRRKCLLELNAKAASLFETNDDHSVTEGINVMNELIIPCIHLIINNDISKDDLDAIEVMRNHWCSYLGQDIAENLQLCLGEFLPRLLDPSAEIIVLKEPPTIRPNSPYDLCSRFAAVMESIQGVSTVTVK
USP17 inh: inhibitors of human USP17 deubiquitinase. A8MUK1. purified USP17, Ub-rhodamine cleavage fluorescence, 3 h. inhibition, % at 50 µM. actives 6.5% (n = 47,000). AID 1645855
USP30 block: inhibitors of human USP30 deubiquitinase; inhibition, % at 25 µM; AID 1645860; actives 5.3% (n = 47,000); Q70CQ3; purified USP30, Ub-rhodamine cleavage fluorescence
* marks the source's active call; other numbers are inactive results; i = inactive; x = no result given. Cut-off read from the data, not from the text of the source: active = inhibition above about 30%; inactive = the rest.

SMILES	USP28 inh	USP17 inh	USP30 block
COc1cc(CN2CCC3(CC2)Nc2ccccc2C2=NCCN23)cc(OC)c1OC	-16.9	-14.3	-18.2
O=C(Cn1cnc2ccccc21)Nc1ccc2c(c1)CCC2	26.6	32.4*	52.6*
O=C(Nc1cnc(N2CCOCC2)nc1)c1ccc(Cl)cc1	25.4	14.4	-2.1
O=C(CC1C(=O)N(C2CCCC2)c2nc3ccccc3n21)Nc1ccccc1C(F)(F)F (centres undefined)	0.3	34.2*	22.7
Cn1c(O)c(C2=Nc3ccccc3SC(c3cccc(O)c3)C2)c(=O)n(C)c1=O (centres undefined)	-7.4	1.5	-6.9
O=C(C1CCOC1)N1CCC2(CC1)CN(c1cccnc1)c1ccccc12 (centres undefined)	26.3	x	49.3*
O=C(Nc1nc(-c2ccccc2)c2ccccc2n1)c1ccc(Cl)cc1	33.5*	-0.1	28.6
COc1ccc(OC)c(-n2nnc(-c3nc(-c4ccccc4C)no3)c2C)c1	x	31.5*	x
Cc1nnc(-c2[nH]c(C)c(S(=O)(=O)NC(C)c3ccccc3)c2C)o1 (centres undefined)	14.1	11.8	28.7
COc1ccc(CNCc2cc3c(C)nn(-c4ccccc4)c3[nH]c2=O)cc1	11.2	x	-17.4
CCOC(=O)C1CCN(C(=O)c2ccc(CNS(=O)(=O)c3ccc(Cl)cc3)cc2)CC1	11.3	16.6	31.5*
CC(=O)N1CCN(c2cc(-c3noc([C@@H]4CCCN4C4CCOCC4)n3)ccn2)CC1	-15.9	-33.4	-50.6
O=C(c1ccc2c(c1)OCCO2)N1CCC[C@H](Cn2nnc(-c3cccnc3)n2)C1	9.4	9.7	12.6
CC(C)CC(=O)N1CCN(c2ccc(N3CCCC3)nn2)CC1	-1.3	-7.9	-15.1
Cc1ccc(-c2c3c(=O)n(C)c(=O)n(C)c3cn2-c2ccc3c(c2)OCCO3)cc1	-22.0	14.4	-38.6
O=C(COC(=O)CCCN1C(=O)c2cccc3cccc(c23)C1=O)NC1CC1	11.9	9.0	13.2
COc1ccc(-c2nonc2NC(=O)C(C)Oc2ccccc2Cl)cc1OC (centres undefined)	-3.3	-2.4	0.3
Cc1ccc(C2=NC3(CCN(C(=O)c4ccc5cc[nH]c5c4)CC3)ON2)cc1	-41.6	-7.0	-141.8
Cc1cccc2cc3c(nc12)N(C(=O)C1CC1)CC3	2.6	34.9*	-51.1
CC(=O)C1C(=O)C=C(c2ccccc2)CC1c1ccccc1 (centres undefined)	5.5	31.5*	2.6
Cc1ccc(-c2csc3ncnc(OCc4ccc(C#N)cc4)c23)cc1	18.5	9.7	-23.3
CC(C)C[C@@H](NC(=O)C1(c2ccccc2)CCN(C(=O)[C@H]2CSCN2)CC1)C(=O)O	2.5	-7.1	5.2
Cc1ccc(CNC(=O)c2ccc3ncnc(N4CCOCC4)c3c2)cc1	-10.4	-19.5	-25.0
Cc1cc(=O)n(CC(=O)Nc2ccccc2C)c(N2CCCCC2)n1	-2.7	15.0	-3.6
Cc1ccc(C(=O)O)cc1NC(=O)C(Sc1cccc(NC(=O)c2ccccc2C)c1)c1ccccc1 (centres undefined)	54.8*	91.7*	78.4*
SMILES	USP28 inh	USP17 inh	USP30 block
CN1CCN(CCC(=O)Nc2cc(C(F)(F)F)ccc2Cl)CC1	7.8	10.7	13.6
Cc1ccc(NC(=O)c2cccc(-c3nc(-c4ccccc4)no3)c2)nc1	19.4	35.3*	25.7
COc1ccc(-c2cc(C)no2)cc1S(=O)(=O)Nc1cc(F)ccc1F	0.0	15.6	-0.2
CCOC(=O)c1noc2ncn(Cc3nc(-c4ccc(C)cc4)oc3C)c(=O)c12	12.5	31.0*	34.6*
COc1cccc(CNC(=O)Cc2cccc3ccccc23)c1	-0.4	7.2	-55.0
CCC(C)NC(=O)c1ccc(Cn2c(SCc3ccc(C)cc3)nc3ccncc32)cc1 (centres undefined)	22.1	3.6	-0.5
CSc1cccc(NC2c3ccccc3C(=O)N2c2ccccc2C)c1 (centres undefined)	43.8*	19.0	9.5
CCOC(=O)CNC(=O)N1CCCCCC1c1cccs1 (centres undefined)	-10.5	-9.0	4.1
COCCN1C(=O)c2ccccc2C(C(=O)Nc2ccccc2)C12CCCCC2 (centres undefined)	3.4	5.8	-2.8
O=C(Cn1cnc2ccccc21)Nc1ccc(C(=O)O)cc1	-17.5	-7.4	0.0
COc1ccccc1-c1cc2c(=O)n(Cc3nc(-c4ccccc4C)no3)ccn2n1	-1.6	-3.8	46.6*
Cc1cccc(N2C(=O)CCC2(C)C(=O)NC2CCCC2)c1C (centres undefined)	6.5	7.9	4.1
COc1ccc(-c2nc(Cn3c(=O)n(C(C)C)c(=O)c4ccccc43)c(C)o2)cc1	8.8	10.6	5.9
O=C(COc1ccc(Cl)cc1)Nc1onc2c1CCCC2	-0.5	50.4*	55.8*
Cn1c(=O)c2c(-c3ccncc3)cc(-c3ccccc3)nc2n(C)c1=O	-0.4	9.9	9.0
COc1cccc(CN=C(Nc2ccc(OC)c(OC)c2)NS(C)(=O)=O)c1	10.8	-4.4	28.1
Cc1nnc(-c2nnc(NCCC(C)C)c3ccccc23)o1	2.0	11.8	-0.4
COc1cc(N)c(Cl)cc1C(=O)OCC(=O)Nc1ccc(N2CCOCC2)cc1	3.1	38.1*	5.4
Cc1ccc(C)c(N(CC(=O)Nc2ccc3c(c2)OCCO3)S(=O)(=O)c2ccccc2)c1	20.4	10.0	30.4*
COc1ccc(S(=O)(=O)NCC2CCC(C(=O)NCc3ccccn3)CC2)cc1 (centres undefined)	-11.7	-0.1	-2.6
O=C(NC(Cc1ccccc1)c1nc2ccccc2[nH]1)c1ccccn1 (centres undefined)	56.6*	-16.0	-11.2
Cn1cc(CN[C@H]2[C@H](O)[C@H](O)C[C@@H]2c2ccc(C(F)(F)F)nc2)cn1	17.7	4.0	-0.2
O=C(c1ccn(-c2ccc3ccc(-c4ccncc4)cn23)n1)N1CCCC1	-244.4	-145.4	i
CCOCc1ccc(C(=O)N[C@H](C)c2nc3cc(-c4ccc(OC)cc4)ncn3n2)cc1	22.1	13.2	40.7*
CCc1cnc(N2C[C@H]3C[C@H](C(=O)NCc4cccnc4)[C@@H](C2)O3)nc1	-3.0	-10.8	-12.7
SMILES	USP28 inh	USP17 inh	USP30 block
CCOC(=O)CCCn1c(-c2ccccc2)cn2c3c(=O)n(C)c(=O)n(C)c3nc12	16.8	17.1	28.9
O=C(NCc1ccc(Br)cc1)c1ccc(-c2cccnc2)nc1	29.7	29.5	55.2*
O=C(C1CCC(=O)N1S(=O)(=O)c1ccccc1)N1CCN(c2ccccn2)CC1 (centres undefined)	x	2.6	x
CCn1cc2nc(SCC(=O)NC3CCCC3)n(Cc3ccccc3)c(=O)c2n1	-0.2	0.6	0.8
Cc1sc(NC(=O)CN2CCc3ccccc3C2)nc1-c1ccc2c(c1)CCN2C(=O)CC(C)(C)C	-3.6	-12.1	-34.1
CCn1c(C(=O)O)c(CNCc2ccccc2Cl)c2ccccc21	-4.3	-12.5	-31.8
c1ccc(-c2cc(NC3CC3)nc(-c3ccncc3)n2)cc1	-5.5	-8.0	-66.1
CCN1CCc2c(nc(NC)n(-c3ccccc3)c2=O)C1	-87.9	-109.7	-296.1
CCN1CCN(c2ccc(-c3nc(-c4ccc(OC)cc4)no3)cn2)CC1	-3.7	-12.3	-3.6
O=C1COc2ccc(C(=O)N3CCc4ccccc4C3)cc2N1	16.5	4.0	12.0
Cc1ccc(CS(=O)(=O)c2cn(CC(=O)N3CCCC3)c3ccccc23)cc1	-17.9	-7.4	-3.5
O=C(CCn1c(=O)c2ccccc2n(Cc2cccc([N+](=O)[O-])c2)c1=O)N1CC=C(c2ccccc2)CC1	17.7	7.8	39.5*
